Laboratory results as given in the supplement of paper PMC7156485.
Unmarked numbers belong to inactive results.

These molecules were tested on HCC1569 (assay: H1.0 immunofluorescence intensity relative to DMSO (% of DMSO); higher = stronger H1.0 induction, active = 140 or more). Details: concentration: 10 µM; 24 h.
In short: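 Compounds were applied at 10 µM for 24 h at 37 °C, in triplicate, to HCC1569 and TDF cells. The cells were then fixed and stained for H1.0, and nuclei were counterstained with DAPI. Nuclear H1.0 intensity or cell number is reported relative to the plate control as a percent, taking the median of replicates. Smoothing for positional effects was applied to HCC1569 values only.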
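Note: TDF is a line of transformed human dermal fibroblasts of mesenchymal origin.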

Row | SMILES | H1.0 immunofluorescence intensity
1 | C=CC[C@H](N)C(=O)O [L-allylglycine] | 92.4
2 | Oc1ccc(O)cc1 [Hydroquinone] | 118
3 | Cc1cc(Nc2nc(NC(C)c3ccc(F)cc3)c(C#N)cc2F)n[nH]1 (centres undefined) | 146 (active)
4 | Cn1c(=O)c2c(ncn2CC2OCCO2)n(C)c1=O [Doxofylline] | 104
5 | O=C(O)c1cccnc1C(=O)O [Quinolinic acid] | 99.9
6 | COc1c(O)cc2c(c1O)C1OC(CO)C(O)C(O)C1OC2=O (centres undefined) [Bergenin] | 93.5
7 | N#CC(=C(N)Sc1ccc(N)cc1)c1ccccc1C(F)(F)F | 126
8 | COc1ccc(CN2CCN(C(c3ccc(F)cc3)c3ccc(F)cc3)CC2)c(OC)c1OC [Lomerizine] | 105
9 | COc1cc2c(cc1-c1c(C)noc1C)ncc1[nH]c(=O)n([C@H](C)c3ccccn3)c12 | 218 (active)
10 | CCCCCCC=CCCCCCCCCCC(=O)O [11(Z)-Octadecenoic acid] | 105
11 | Fc1ccc(C2CCNCC2COc2ccc3c(c2)OCO3)cc1 (centres undefined) [Paroxetine] | 114
12 | O=c1[nH]c2cc([N+](=O)[O-])c([N+](=O)[O-])cc2[nH]c1=O | 91.4
13 | COC(=O)C1C2CC3c4[nH]c5cc(OC)ccc5c4CCN3CC2CC(OC(=O)c2cc(OC)c(OC)c(OC)c2)C1OC (centres undefined) [Reserpine] | 101
14 | CC(C)(C)C(=O)OCOC(=O)[C@@H]1N2C(=O)[C@@H](/N=C/N3CCCCCC3)[C@H]2SC1(C)C | 115
15 | CC(C)(CO)Cc1cc(C(C)(C)C)c(O)c(C(C)(C)C)c1 | 109
16 | CCC(=O)OC1(C(=O)SCF)C(C)CC2C3CC(F)C4=CC(=O)C=CC4(C)C3(F)C(O)CC21C (centres undefined) | 116
17 | CCCCCC=CCC=CC=CC=CC(O)C(O)CCCC(=O)O (centres undefined) | 96.6
18 | COc1cc2ncnc(Nc3ccc(Oc4ccccc4)cc3)c2cc1OC [Src Kinase Inhibitor I] | 147 (active)
19 | CCCCCN(C)CCC(O)(P(=O)(O)O)P(=O)(O)O [Ibandronate] | 97.2
20 | CCC=CCC=CCC=CCCCCCCCC(=O)O [Linolenic acid] | 97.6

Row | SMILES | H1.0 immunofluorescence intensity
21 | NS(=O)(=O)c1ccc(N2CCN(CC[C@@H]3OCCc4ccccc43)CC2)cc1 | 104
22 | COc1cccc2oc(-c3ccccc3)cc(=O)c12 [5-Methoxyflavone] | 98.8
23 | COc1ccc2c(c1)c(CC(=O)N1CCOCC1)c(C)n2C(=O)c1ccc(Cl)cc1 [Indomethacin morpholinylamide] | 85.5
24 | O.c1cnc2c(c1)ccc1cccnc12 [1,10-Phenanthroline monohydrate] | 93.9
25 | COc1ccc2cc1Oc1ccc(cc1)CC1c3cc(c(OC)cc3CCN1C)Oc1c(OC)c(OC)c(OC)c3c1C(C2)N(C)CC3 (centres undefined) [Hernandezine] | 110
26 | Cn1cnc2c(F)c(Nc3ccc(Br)cc3Cl)c(C(=O)NOCCO)cc21 | 98.8
27 | O=c1[nH]ccc2c(O)cccc12 [1,5-Isoquinolinediol] | 91.6
28 | O=C1[N-]C(=O)C(c2ccccc2)(c2ccccc2)N1.[Na+] [Phenytoin sodium] | 103
29 | CNC1(C)C2CCC(C2)C1(C)C.Cl (centres undefined) [Mecamylamine hydrochloride] | 93.5
30 | CNCCC(Oc1ccccc1C)c1ccccc1 (centres undefined) [Tomoxetine] | 102
31 | NC1(C(=O)O)CCc2cc(C(=O)O)ccc21 (centres undefined) | 84.5
32 | CC(Oc1c(Cl)cccc1Cl)C1=NCCN1.Cl (centres undefined) [Lofexidine.HCl] | 96.1
33 | CN[C@H](CC(=O)O)C(=O)O [N-Methyl-D-aspartic acid] | 98.8
34 | CCCCCCCCCCCCCCCCCC(=O)NCC(COP(=O)([O-])OCC[N+](C)(C)C)OC (racemic) [rac-2-Methoxy-3-octadecanamido-1-propylphosphocholine] | 101
35 | CC1C(=O)N=C2Nc3cccc(Cl)c3CN21 (centres undefined) [Quazinone] | 96.3
36 | COc1ccc2c(c1)c(C1=C(c3c[nH]c4ccccc34)C(=O)NC1=O)cn2CCCN(C)C | 174 (active)
37 | O=[N+]([O-])c1ccc(-c2nc(-c3ccc(F)cc3)c(-c3ccncc3)[nH]2)cc1 | 139
38 | Cl.Cl.OCCN1CCN(CCCN2c3ccccc3Sc3ccc(C(F)(F)F)cc32)CC1 [Fluphenazine.2HCl] | 116
39 | CC(C)c1cccc(C(C)C)c1N1C(=O)c2ccc(O)cc2C1=O | 162 (active)
